RmlCD inh mix – RmlC and RmlD coupled enzyme inhibitors, primary screen, biochemical, 384-well, compound mixtures, retest. RmlC/RmlD coupled enzyme inhibition, 384-well mixture HTS. inhibition, % at 5.5 µM. 0.39% of 110,000 active. AID 1532, 2009; in the data active = inhibition above about 30%, passing the limit was not always enough
RT RNaseH block – HIV-1 RT RNase H inhibitors, primary screen, biochemical, fluorescence; inhibition, % at 10 µM; RT-RNase H RNA/DNA duplex cleavage; 1.9% of 65,000 active; in the data active = inhibition above about 50%
RmlCD fluor art – counter-screen for RmlC/RmlD inhibitors: fluorescence artifact, dose response, artefact control, biochemical; RmlC/RmlD assay fluorescence artifact counter-screen; shares compounds with RmlCD inh mix; 96% of 360 active; calls only; call rule not given here;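 note: compound alone with no enzyme and no substrates present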
* = called active by the depositor. Shown is part of a subset that was picked to be rich in hits.

Screening Cn1c(N)c(C(=O)COC(=O)C2(c3ccccc3F)CCCC2)c(=O)n(C)c1=O returned RmlCD inh mix 3 and RT RNaseH block 2.
Screening Cc1ccc2nc3c(cc(C(=O)NCC4CCCO4)c(=N)n3CCCOC(C)C)c(=O)n2c1 (stereo not drawn) returned RmlCD inh mix 126*, RT RNaseH block 1 and RmlCD fluor art active.
For Cn1nc(C(=O)NCc2ccccn2)c2ccccc2c1=O the results were RmlCD inh mix -8 and RT RNaseH block -11.
CSCCC(NC(N)=O)C(=O)N(C)CC(=O)Nc1cc(C)ccc1C (stereo not drawn) was read as RmlCD inh mix 5.
`COc1ccc(CCNC(=O)Cc2cc(OC)c(OC)cc2[N+](=O)[O-])cc1OC` gave RmlCD inh mix 17.
CCN(CC)Cc1c(O)ccc2c(C)c(CC(=O)OC)c(=O)oc12 was read as RmlCD inh mix 110*, RT RNaseH block -1 and RmlCD fluor art active.
`O=c1cccc2n1Cc1cc3ccccc3nc1-2` gave RmlCD inh mix 55* and RmlCD fluor art active.
C=CCn1c(-c2ccccc2)n[nH]c1=S was read as RmlCD inh mix -13 and RT RNaseH block 7.
CCOc1ccc(Nc2oc(-c3cccc(Cl)c3)nc2C#N)cc1 was read as RmlCD inh mix 36* and RmlCD fluor art active.
For Cc1nn(-c2ccccc2)c2sc(C(=O)NC3CCCCC3)cc12 the results were RmlCD inh mix -44 and RT RNaseH block 0.
Cc1cc(NC(=O)CSc2ccccc2)no1 was read as RmlCD inh mix -11 and RT RNaseH block -9.
Screening Oc1ccccc1/C=N/c1c(-c2ccco2)nc2ccccn12 returned RmlCD inh mix 39*, RT RNaseH block -24 and RmlCD fluor art active.
`COc1cccc2cc(C(C)=O)c(=O)oc12` gave RmlCD inh mix 7 and RT RNaseH block -3.
For C=CCOC(=O)C1=C(C)NC(SCC(=O)NC(=O)OCC)=C(C#N)C1c1cccnc1 (stereo not drawn) the results were RmlCD inh mix 30*, RT RNaseH block 11 and RmlCD fluor art active.
For COc1ccc2nc(NC(=O)CNS(=O)(=O)c3cccs3)sc2c1 the results were RmlCD inh mix 8.
COC(=O)CCN(C(C)=O)c1ccc(N)cc1 was read as RmlCD inh mix -5 and RT RNaseH block -6.
`c1ccc(Cn2nnc(-c3ccccc3)n2)cc1` gave RmlCD inh mix 5.
`COC(=O)c1c(N)n(-c2ccc(NC(C)=O)cc2)c2nc3ccccc3nc12` gave RmlCD inh mix 64*, RT RNaseH block 7 and RmlCD fluor art active.
CC(=O)Oc1ccc2c(=O)c(-c3ccccc3)c(C)oc2c1 was read as RmlCD inh mix 80* and RmlCD fluor art active.
Cc1cnc(C(=O)OCC(=O)NCc2ccccc2)cn1 was read as RmlCD inh mix -11.
Cc1cccc2nc(Cn3c(=O)n(CCC(=O)NCc4ccco4)c(=O)c4sccc43)cc(=O)n12 was read as RmlCD inh mix -9 and RT RNaseH block 1.
For COc1ccc(-c2c(C#N)c(SCC(=O)Nc3ccccc3)nc3c2CCCC3)cc1 the results were RmlCD inh mix -11.
`CC(C)Cn1c(-c2ccc(C#N)cc2)nc2c1c(=O)[nH]c(=O)n2CC(C)C` gave RmlCD inh mix 32* and RmlCD fluor art active.
`Cc1ccc(C2c3c(oc4ccccc4c3=O)C(=O)N2CCCN2CCOCC2)o1` (stereo not drawn) gave RmlCD inh mix -7.
Cc1c(O)c(CN2CCCC2)cc2c3c(c(=O)oc12)CCC3 was read as RmlCD inh mix 106 and RT RNaseH block -12.
For COc1ccc(-c2ccc3oc(-c4ccsc4)c(-c4ccc(OC)cc4)c3c2)cc1 the results were RmlCD inh mix -18.
`COCCn1c(=N)c(C(=O)NCCc2ccccc2)cc2c(=O)n3cccc(C)c3nc21` gave RmlCD inh mix 58*, RT RNaseH block -19 and RmlCD fluor art active.
Cc1cc(C)c(S(=O)(=O)Nc2nnc(C)s2)c(C)c1 was read as RmlCD inh mix 5 and RT RNaseH block -3.
`CC(C)C(=O)Nc1cccc2nsnc12` gave RmlCD inh mix 9 and RT RNaseH block 3.
Screening O=C(CCCCCn1c(=S)[nH]c2cc3c(cc2c1=O)OCO3)N1CCN(C(=O)c2ccco2)CC1 returned RmlCD inh mix -10 and RT RNaseH block 10.
Screening O=C1c2ccccc2C(Nc2ccc(S(=O)(=O)N3CCCCCC3)cc2)N1c1ccccn1 (stereo not drawn) returned RmlCD inh mix 4.

Compound activity (PubChem)
